# Source: ChEMBL document CHEMBL1961873, “Compounds: GSK PKIS; Assays: Nanosyn kinase panel” (2012)
# Target: T1, Serine/threonine-protein kinase D3 (Homo sapiens) (UniProt O94806)
# T1 sequence (whole entry): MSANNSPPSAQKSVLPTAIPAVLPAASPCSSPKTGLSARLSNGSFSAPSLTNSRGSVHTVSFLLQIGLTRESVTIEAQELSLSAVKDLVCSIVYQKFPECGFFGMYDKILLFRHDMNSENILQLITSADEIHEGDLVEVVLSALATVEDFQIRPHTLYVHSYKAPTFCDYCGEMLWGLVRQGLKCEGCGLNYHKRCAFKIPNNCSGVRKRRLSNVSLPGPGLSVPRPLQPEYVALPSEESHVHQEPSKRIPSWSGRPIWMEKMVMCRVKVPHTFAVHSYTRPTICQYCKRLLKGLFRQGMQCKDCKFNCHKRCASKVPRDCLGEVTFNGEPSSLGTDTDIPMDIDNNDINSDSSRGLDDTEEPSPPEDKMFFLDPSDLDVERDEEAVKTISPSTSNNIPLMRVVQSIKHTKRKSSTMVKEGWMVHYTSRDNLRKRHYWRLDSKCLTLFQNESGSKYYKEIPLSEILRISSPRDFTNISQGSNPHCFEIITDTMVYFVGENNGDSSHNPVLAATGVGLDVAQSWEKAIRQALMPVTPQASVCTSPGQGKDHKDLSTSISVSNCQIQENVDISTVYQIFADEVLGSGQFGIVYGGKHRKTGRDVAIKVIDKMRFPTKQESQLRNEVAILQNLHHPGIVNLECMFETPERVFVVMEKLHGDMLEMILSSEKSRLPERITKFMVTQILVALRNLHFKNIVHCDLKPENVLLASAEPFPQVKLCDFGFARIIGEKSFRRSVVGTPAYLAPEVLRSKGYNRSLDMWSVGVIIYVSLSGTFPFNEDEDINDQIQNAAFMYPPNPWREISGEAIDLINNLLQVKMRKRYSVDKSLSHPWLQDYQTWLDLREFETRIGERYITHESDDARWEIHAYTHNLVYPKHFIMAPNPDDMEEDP
# Conditions: at 1 µM
# 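Further: values are mean inhibition figures against PRKD3.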
row,Compound,inhibition
1,NC(=O)Cc1ccccc1Oc1nccc(-c2c(-c3ccc(F)cc3)ncn2C2CCNCC2)n1,8.49%
2,C[C@@H](Oc1cc(-n2cnc3ccc(OC4CCN(C)CC4)cc32)sc1C(N)=O)c1ccccc1Cl,3.55%
3,NS(=O)(=O)c1ccc(N/N=C2\C(=O)Nc3ccc(-c4cnco4)cc32)cc1,7.39%
4,NS(=O)(=O)c1ccc(Nc2cc(-c3ccc(O)c(F)c3)n[nH]2)cc1,0.82%
5,CCS(=O)(=O)c1ccc(OC)c(Nc2ncc(-c3ccccc3Cl)o2)c1,0.32%
6,COc1cc(Nc2ncc3c(C)nc(-c4cccc(C(F)(F)F)c4)n3n2)cc(OC)c1OC,2.79%
7,Cc1ccc(C(=O)NC2CCC2)cc1-c1ccc(C(=O)NCC2CC2)cc1,2.6%
8,C[C@@H](Oc1cc(-n2cnc3ccc(OCC4CCN(C)CC4)cc32)sc1C(N)=O)c1ccccc1Cl,12%
9,Fc1ccc(-c2ncn(C3CCNCC3)c2-c2ccnc(Oc3ccc4c(c3)OCO4)n2)cc1,9.26%
10,CCS(=O)(=O)c1ccc(OC)c(Nc2ncc(-c3cccc(-c4ccccc4F)c3)o2)c1,1.54%
11,CN(c1ccc(NC(=O)Nc2c(Cl)cccc2Cl)cc1)c1ccnc(Nc2cccc(CS(C)(=O)=O)c2)n1,0.38%
12,O=C(NCC1CC1)c1ccc(-c2cccc(C(=O)NC3CC3)c2)cc1,1.81%
13,COc1ccc2cc(-c3c(-c4ccncc4)nc(-c4ccc(S(C)(=O)=O)cc4C)n3C)ccc2c1,4.2%
14,NC(=O)c1ccc(Oc2nccc(-c3c(-c4ccc(F)cc4)ncn3C3CCNCC3)n2)cc1,5.2%
15,Nc1nccc(-c2c(-c3ccc(F)cc3)ncn2C2CCC(O)CC2)n1 (centres undefined),19.4%
16,COc1cc2ncn(-c3cc(OCCc4ccccc4)c(C(N)=O)s3)c2cc1OC,4.36%
17,Cc1ccc(NC(=O)c2ccoc2)cc1-c1ccc(C(=O)NCC2CC2)cc1,2.95%

row,Compound,inhibition
1,COc1cc(Nc2ncc(-c3ccccc3)o2)cc(OC)c1OC,-1.6%
2,O=C(Nc1n[nH]c2nc(-c3ccc(O)cc3)c(Br)cc12)C1CC1,6.49%
3,CCc1nccc2c1nc(-c1nonc1N)n2CC,2.71%
4,COc1ccc(C2=C(N3CCc4ccccc43)C(=O)NC2=O)cc1,8.41%
5,COc1ccc(-c2ccc3c(NC(=O)C4CC4)n[nH]c3n2)cc1,1.7%
6,COc1cc2ncn(-c3cc(OCc4ccccc4C(F)(F)F)c(C(C)=O)s3)c2cc1OC,3.23%
7,Fc1ccc(-c2ncn(C3CCNCC3)c2-c2ccnc(Oc3ccc(Oc4ccccc4)cc3)n2)cc1,7.01%
8,COc1cc2ncn(-c3cc(OCc4cccs4)c(C(N)=O)s3)c2cc1OC,-2.04%
9,O=C(Nc1ccc(Oc2ccc3[nH]c(NC(=O)c4ccccc4)nc3c2)cc1)Nc1cc(C(F)(F)F)ccc1F,3.63%
10,Fc1ccc(-c2nc3n(c2-c2ccncc2)CCS3)cc1,3.94%
11,Fc1ccc(-c2ncn(C3CCNCC3)c2-c2ccnc(Oc3ccc(F)c(F)c3)n2)cc1,5.58%
12,COc1cccc(/C=N/Nc2ncnc3c2cnn3-c2cccc(OC)c2)c1,2.93%
13,C/C(Nc1ccc(S(N)(=O)=O)cc1)=C1/C(=O)Nc2ccccc21,9.13%
14,NS(=O)(=O)c1ccc(N/N=C2\C(=O)Nc3ccc(C(=O)NCCCn4ccnc4)cc32)cc1,17.6%
15,CN(C)CCOc1ccc(-c2cc(-c3ccc4c(c3)CCC4=NO)c(-c3ccncc3)o2)cc1,0.31%
16,COc1ccc2cc(-c3c(-c4ccncc4)nc(-c4ccc([S+](C)[O-])cc4C)n3C)ccc2c1 (centres undefined),-0.05%
17,FC(F)(F)c1cccc(Nc2nccc(-c3cnn4nc(-c5ccccc5)ccc34)n2)c1,2.61%
